# Laboratory results: the supplement of paper PMC9135407
# Several values for one entry are separate records, joined by “and”; a condition that tells them apart may be missing. Equal entries are not always repeated. Structures can show the parent of a compound that is named as a salt. Hit rate of the full screen: of about 5,800 compounds, about 620 (11%) showed activity. The sample as a whole holds a higher share of actives than the screen did. A number with no mark means an inactive call.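 Rule for the calls: active = score above a cut-off or among the top three wells of a plate; in these data no inactive exceeds 0.85.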
# Tested on: primary human hepatic stellate cells (donor 1)
# Assay: scaled lipid accumulation score (0 = DMSO-like, 1 = nortriptyline-like); higher = stronger HSC inactivation (lipid re-accumulation), active = hit call of the paper
# Conditions: 48 h
# Experimental: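 Primary lipid accumulation screen in primary human hepatic stellate cell myofibroblasts (donor 1, passage 8) in 384-well plates. 100 nL of library compound was pin-transferred into 30 µL medium in duplicate, and cells were treated for 48 h. The 'Scaled' score combines distance from plate baseline, toxicity and reproducibility penalties, and is normalised to nortriptyline (positive) and DMSO (negative) controls on each plate. A hit is defined as scaled >0.85 or among the top 3 wells per plate.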
# [1] = library stock concentration: 1 mM
# [2] = library stock concentration: 10 mM
# [3] = library stock concentration: 80 uM
# [4] = library stock concentration: 400 uM
# [5] = library stock concentration: 2 mM
smiles,measurement,setting,value
CCCCC/C=C\C/C=C\C/C=C\C/C=C\CCCC(=O)NOCCO [oxy-Arachidonoyl Ethanolamide],scaled lipid accumulation score,[1],0.014
C[C@H](N)C(=O)N[C@@H](C)C(=O)N[C@@H](Cc1ccccc1)C(=O)CCl,scaled lipid accumulation score,library stock concentration: 14.7 mM,0.708
CCCCCCCCCCCCCC(=O)O[C@@H]1[C@@H](C)[C@@]2(O)[C@@H](C=C(CO)C[C@]3(O)C(=O)C(C)=C[C@@H]23)[C@@H]2C(C)(C)[C@]12OC(C)=O [Phorbol 12-myristate 13-acetate] [listing 1 of 2 here],scaled lipid accumulation score,[2],≤ 0
CC(=O)O[C@@]12C[C@@H](C)[C@@]3(O)[C@@H](C=C(CO)C[C@]4(O)C(=O)C(C)=C[C@@H]34)[C@@H]1C2(C)C [Prostratin],scaled lipid accumulation score,[1],0.583 (active)
CCCCCCCCCCCCCC(=O)O[C@@H]1[C@@H](C)[C@@]2(O)[C@@H](C=C(CO)C[C@]3(O)C(=O)C(C)=C[C@@H]23)[C@@H]2C(C)(C)[C@]12OC(C)=O [Phorbol 12-myristate 13-acetate] [listing 2 of 2 here],scaled lipid accumulation score,library stock concentration: 8.1 mM,0.934 (active)
CC(=O)O[C@@H]1CC[C@@]2(C)[C@@H](CC[C@@H]3[C@@H]2CC[C@]2(C)C(=O)CC[C@@H]32)C1 [Androsterone acetate],scaled lipid accumulation score,[2],≤ -0.027
C=CCN1CC[C@]23c4c5ccc(O)c4O[C@H]2/C(=N/N=C2\CC[C@@]4(O)[C@H]6Cc7ccc(O)c8c7[C@@]4(CCN6CC=C)[C@H]2O8)CC[C@@]3(O)[C@H]1C5 [Naloxonazine 2HCl],scaled lipid accumulation score,library stock concentration: 3.1 mM,0.144
N[C@@H]1C[C@H]1c1ccccc1.N[C@H]1C[C@@H]1c1ccccc1 [Tranylcypromine sulfate],scaled lipid accumulation score,library stock concentration: 8.6 mM,≤ 0
same,scaled lipid accumulation score,[2],≤ 0
N[C@@H]1C[C@H]1c1ccccc1.N[C@H]1C[C@@H]1c1ccccc1 [Tranylcypromine],scaled lipid accumulation score,[3],≤ 0
same,scaled lipid accumulation score,[4],≤ 0
same,scaled lipid accumulation score,[5],≤ 0
same,scaled lipid accumulation score,[2],≤ 0
same,scaled lipid accumulation score,library stock concentration: 15 mM,≤ -0.003
C=C(C)[C@@H]1CCC(C)=C[C@H]1C1=C(O)C(=O)C(CCCCC)=CC1=O,scaled lipid accumulation score,[1],0.055
CC1=C2C(=CO[C@H](C)[C@H]2C)C(O)=C(C(=O)O)C1=O [Citrinin],scaled lipid accumulation score,[2],≤ 0
Cn1c2cccc(=O)c-2nc2ccccc21 [Pyocyanin],scaled lipid accumulation score,[1],≤ 0
CC(=O)OC1CN2CCC1CC2 (centres undefined),scaled lipid accumulation score,[2],0.001
CCCCC/C=C\C/C=C\C/C=C\C/C=C\CCCC(=O)NC1CC1 [Arachidonoyl Cyclopropylamide],scaled lipid accumulation score,[1],≤ 0
"CN(C(=O)Cc1ccc(Cl)c(Cl)c1)C(CN1CCCC1)c1cccc(OCC(=O)O)c1 (centres undefined) [ICI 204,448 hydrochloride]",scaled lipid accumulation score,[2],0.053
CN(C(=O)Cc1ccccc1)C(CN1CCCC1)c1ccccc1 (centres undefined) [N-MPPP Hydrochloride],scaled lipid accumulation score,[2],0.172
"CN(C(=O)Cc1ccc(Cl)c(Cl)c1)[C@H](CN1CCCC1)c1ccccc1.Cl [ICI-199,441 hydrochloride]",scaled lipid accumulation score,[2],1.58 (active)
CCCCCc1cc(O)c2c(c1)OC(C)(C)C1CCC(C(=O)O)=CC21 (centres undefined) [Tetrahydrocannabinol-7-oic acid],scaled lipid accumulation score,[1],≤ -0.021
COc1cc(CNC(=O)CCCCCCC(C)C)c(I)cc1O,scaled lipid accumulation score,[1],≤ 0
COc1cc2c3cc1Oc1cc(ccc1O)C[C@@H]1c4c(cc(OC)c(O)c4Oc4cccc(c4)C[C@@H]3N(C)CC2)CC[N+]1(C)C [Tubocurarine chloride pentahydrate (+)],scaled lipid accumulation score,,0.039
O=c1ccc2[nH]cc(C3=CCNCC3)c2[nH]1,scaled lipid accumulation score,[2],0.084 and ≤ -0.006
CCCOc1ccc2[nH]cc(C3=CCNCC3)c2n1,scaled lipid accumulation score,[2],0.748
"COc1ccc2[nH]c3c(c2c1)CCNC3 [6-Methoxy-1,2,3,4-tetrahydro-9H-pyrido[3,4b] indole]",scaled lipid accumulation score,[2],0.691
COc1ccc2[nH]cc(C3=CCNCC3)c2c1.COc1ccc2[nH]cc(C3=CCNCC3)c2c1.O=C(O)CCC(=O)O,scaled lipid accumulation score,[2],1.68 (active)
N#Cc1ccc(N2CCN(C(=O)COc3ccc4[nH]cc(CCN)c4c3)CC2)cc1 [Donitriptan hydrochloride],scaled lipid accumulation score,[2],≤ 0
CN1CC[C@@H]2CN3CCc4cccc(c43)[C@@H]2C1 [SDZ SER 082 fumarate],scaled lipid accumulation score,[2],≤ -0.006
CCCCCC(=O)N[C@H]1CCOC1=O [N-hexanoyl-L-Homoserine lactone],scaled lipid accumulation score,[1],≤ 0
CO[C@H](C/C=C\C=C\CC/C=C/C[C@H](C)/C=C/C(=C\C(=O)O)CC(=O)O)/C(C)=C\C=C(/C)C(=O)O [Bongkrekic acid],scaled lipid accumulation score,[1],≤ -0.014
N#CC(C#N)=Cc1ccc(O)cc1 [Tyrphostin-8],scaled lipid accumulation score,library stock concentration: 29.4 mM,≤ -0.012
CC(Cc1ccc(OCC(=O)O)cc1)NCC(O)c1cccc(Cl)c1 (centres undefined),scaled lipid accumulation score,[2],0.056
COc1cc2c(cc1O)C(CCc1ccc(Cl)cc1)N(C)CC2.Cl (centres undefined),scaled lipid accumulation score,[2],0.872 (active)
"COc1ccc(CC2c3cc(OC)c(OC)cc3CCN2C)cc1OC (racemic) [Laudanosine (R,S)]",scaled lipid accumulation score,,≤ 0
COc1cc2c(cc1O)[C@@H]1Cc3ccc(OC)c(O)c3CN1CC2 [Scoulerine],scaled lipid accumulation score,,0.07
C/C1=C/C(=O)O[C@@H]2C[C@@H](CC[C@H](C)/C=C\CC1)O[C@@](O)([C@@H]1CSC(=O)N1)C2 [Latrunculin B],scaled lipid accumulation score,library stock concentration: 12.6 mM,0.632
CCCCC/C=C\C/C=C\C/C=C\C/C=C\CCCC(=O)N[C@@H](C)CO [S-1 Methanandamide],scaled lipid accumulation score,[1],≤ 0
CN1C2CC(=O)CC1C(O)C2 (centres undefined) [6-Hydroxytropinone],scaled lipid accumulation score,,≤ 0
CN1[C@@H](C[C@@H](O)c2ccccc2)CCC[C@H]1C[C@H](O)c1ccccc1 [Lobelanidine hydrochloride],scaled lipid accumulation score,,0.194
O=C(O)C1=CCCN(CCOC(c2ccc(C(F)(F)F)cc2)c2ccc(C(F)(F)F)cc2)C1 [CI 966 hydrochloride],scaled lipid accumulation score,[2],≤ -0.006
CC1=C(O)C(=O)C=C2C1=CC=C1[C@@]2(C)CC[C@@]2(C)[C@@H]3C[C@](C)(C(=O)O)CC[C@]3(C)CC[C@]12C [Celastrol] [listing 1 of 2 here],scaled lipid accumulation score,[3],0.019
same,scaled lipid accumulation score,[4],0.093
same,scaled lipid accumulation score,[2],0.392
CC1=C(O)C(=O)C=C2C1=CC=C1[C@@]2(C)CC[C@@]2(C)[C@@H]3C[C@](C)(C(=O)O)CC[C@]3(C)CC[C@]12C [Celastrol] [listing 2 of 2 here],scaled lipid accumulation score,[1],1.34 (active)
O=C1C=C2C(C(C)=C1O)=CC=C3[C@]2(CCC4([C@@H]5C[C@@](CC[C@@]5(CC[C@]34C)C)([C@@](O)=O)C)C)C (some centres undefined) [Celastrol],scaled lipid accumulation score,[5],1.14 (active)
same,scaled lipid accumulation score,[2],1.14 (active)
